# Measured values reported in the supplement of paper PMC6555819.
# Tests used:
# Assay in all cases: PBM binding z-score (relative to random genomic background probes); higher = stronger binding; sequences stand for … in GC…GCGATTGACAGCGTAGAATGAAGG
# [1] = tested on: FXR:RXRa (NR concentration 270 nM, RXRa partner concentration 90 nM)
# In short: (§1)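 Custom Agilent 4×180K protein-binding microarrays carried double-stranded probes, each with a 34-nt variable region. These regions held direct-repeat seeds, single-nucleotide variants, half-site ablations and random human genomic background sequences. Ligand-free nuclear receptor dimers were incubated on the arrays for 1 h, antibodies against each partner (one per run) detected binding, and scanned fluorescence was regression-normalized. Binding z-scores take the random background probes as reference.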
# [2] = tested on: LXRa:RXRa (NR concentration 270 nM, RXRa partner concentration 90 nM)
# In short: as §1
# [3] = tested on: LXRa homodimer (NR concentration 270 nM)
# In short: as §1
# [4] = tested on: LXRb:RXRa (NR concentration 270 nM, RXRa partner concentration 90 nM)
# In short: as §1
# [5] = tested on: LXRb homodimer (NR concentration 270 nM)
# In short: as §1
# [6] = tested on: PPARa:RXRa (NR concentration 270 nM, RXRa partner concentration 90 nM)
# In short: as §1
# [7] = tested on: PPARg:RXRa (NR concentration 180 nM, RXRa partner concentration 90 nM)
# In short: as §1
# [8] = tested on: PPARg:RXRa 270nM:90nM, anti-RXR (NR concentration 270 nM, RXRa partner concentration 90 nM)
# In short: as §1
# [9] = tested on: PPARg:RXRa 30nM:10nM, anti-RXR (NR concentration 30 nM, RXRa partner concentration 10 nM)
# In short: as §1
# [10] = tested on: PPARg:RXRa 90nM:30nM, anti-RXR (NR concentration 90 nM, RXRa partner concentration 30 nM)
# In short: as §1
# [11] = tested on: PPARg:RXRa DBDmut IVT, anti-RXR (DBD mutation: RXRa K156A/R161A, NR concentration 270 nM, RXRa partner concentration 90 nM)
# In short: as §1
# [12] = tested on: PPARg:RXRa IVT, anti-PPARg (NR concentration 270 nM, RXRa partner concentration 90 nM)
# In short: as §1
# [13] = tested on: PPARg DBDmut:RXRa IVT, anti-PPARg (DBD mutation: PPARg1 K132A/R137A, NR concentration 270 nM, RXRa partner concentration 90 nM)
# In short: as §1
# [14] = tested on: PPARg DBDmut IVT, anti-PPARg (DBD mutation: PPARg1 K132A/R137A, NR concentration 270 nM)
# In short: as §1
# [15] = tested on: PPARg homodimer (NR concentration 180 nM)
# In short: as §1
# [16] = tested on: PXR:RXRa (NR concentration 270 nM, RXRa partner concentration 90 nM)
# In short: as §1
# [17] = tested on: PXR homodimer (NR concentration 270 nM)
# In short: as §1
# [18] = tested on: RARa:RXR (NR concentration 270 nM, RXRa partner concentration 90 nM)
# In short: as §1
# [19] = tested on: RARa homodimer (NR concentration 270 nM)
# In short: as §1
# [20] = tested on: RARb:RXRa (NR concentration 270 nM, RXRa partner concentration 90 nM)
# In short: as §1
Sequence,PBM binding z-score [1],PBM binding z-score [2],PBM binding z-score [3],PBM binding z-score [4],PBM binding z-score [5],PBM binding z-score [6],PBM binding z-score [7],PBM binding z-score [8],PBM binding z-score [9],PBM binding z-score [10],PBM binding z-score [11],PBM binding z-score [12],PBM binding z-score [13],PBM binding z-score [14],PBM binding z-score [15],PBM binding z-score [16],PBM binding z-score [17],PBM binding z-score [18],PBM binding z-score [19],PBM binding z-score [20]
AGTCAAAGTTCATCTAGGAAACGTAAGATATGCT,6.71,5.87,4.88,3.9,2.09,4.85,6.43,6.21,3.53,5.16,0.0279,2.61,1.09,0.7,2.32,4.53,3.68,3.18,1.09,5.02
CCGACTGGGGCGAGGTTACCATAACGCACAGCCA,0.344,0.809,-0.212,0.84,-0.662,1.49,1.16,1.05,-0.243,0.417,0.314,0.726,-1.05,-1.46,0.254,0.372,-0.517,1.1,-0.00275,0.965
CCTGCTAGGTCATGGTCAGCTTATCTACAGTATG,3.54,2.53,0.0847,1.71,-0.512,3.19,2.2,2.64,0.566,1.77,4.34,3.48,0.0412,-0.178,1.32,1.35,-0.301,2.36,0.172,3.81
GCGACAGGGGCAAAGCAGGTTACCATAAGGTTGG,0.475,1.06,-0.402,0.691,-0.988,1.41,0.589,0.106,-0.427,-0.446,0.177,0.684,-0.131,-0.736,0.212,0.934,-0.112,1.19,-0.459,1.47
ACAGACAGGTGAGTGAAGGTAAATCAGCTGGACG,0.263,-0.325,-0.654,-0.138,-0.427,-0.1,0.739,-0.481,-0.0948,-0.384,0.437,0.547,-0.117,0.0853,0.0194,-0.359,-0.168,0.0806,-0.397,0.388
TCTCAGAGGACACGAAAGGTCAGAGCTCGACATC,3.13,4.15,3.56,3.12,0.409,3.52,1.66,3.01,3.08,2.85,1.77,1.57,-0.124,-0.022,3.62,4.28,0.423,4.62,1.56,4.44
ATCTCTAGGTAAAAGTCCAGTGAATCCCGAGGAT,0.192,0.0512,-0.0646,-0.297,0.61,0.598,1.24,3.02,1.28,2.94,2.07,1.54,0.922,0.924,0.148,-0.1,0.357,-0.148,0.615,0.582
TCTAGTTGGTCACGGAGTTCACACACGACGGGTA,1.65,2.17,2.34,1.88,0.263,2.63,1.88,2.66,3.07,2.99,2.4,2.92,1.45,0.822,1.92,4.53,3.62,2.15,0.649,2.87
AATACAGGGTCATCGTAGGCCAGCGTACGCACAG,7.47,6.19,2.61,4.66,1.23,6.28,6.7,5.95,2.73,4.61,2.7,4.3,1.13,2.04,1.67,4.77,0.406,4.77,0.478,4.55
CGAAATAGGTCAAGGACAGTGAATCTCCGCACGC,5.6,4.09,0.715,3,0.676,5.27,7.22,6.58,4.2,6.39,7.8,7.31,2.5,0.573,3.31,2.69,0.113,3.82,1.59,4.51
CGTCCAAGGTCAAGGTCAGTGGAAGAGACTCGAA,7.57,5.46,1.22,4.68,0.505,5.89,6.29,6.3,2.6,5.24,3.54,4.55,0.113,-0.109,3.84,4.68,1.08,4.79,0.944,5.61
CCTTACGGTTCACGAGGTTATAGCACGACGAGCG,3.45,3.49,1.87,2.57,0.189,3.75,1.96,2.4,0.593,1.58,0.19,0.535,0.19,0.414,1.45,3.2,1.29,3.8,1.36,1.99
CCGACTGGGGCAAAGGTTTCCATACTCAGTACGA,-0.478,-0.199,-0.443,0.175,-1.02,3.35,8.18,7.78,8.2,9.01,5.1,4.87,-0.186,-0.49,0.0767,-0.0306,-0.339,0.0342,-0.339,0.737
CCTTACTGGTCACGAGGTTATAGCACGACGAGCG,1.49,1.46,0.682,1.36,0.455,2.04,1.77,1.97,-0.0752,1.04,1.37,2.01,1.13,0.311,1.78,1.55,0.447,2.19,1.15,2.46
